# Compounds with a hit are over-represented: about 1% of the library has one in this group of screens.
# Fh CTSL1 inh – counter-screen for PFM18AAP inhibitors: inhibitors of F. hepatica cathepsin L1 | 0.49% of 300,000 active | AID 1906 | recombinant F. hepatica cathepsin L1, Z-Leu-Arg-MCA fluorescence | inhibition, % at 5.96 µM;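 active = inhibition above the mean of all tested compounds plus 3 SD, set per screening campaign, cut at about 17% in these data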;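 note: 0% = plate median of test compound wells and 100% = 1 µM Z-Phe-Ala-diazomethylketone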
# iPSC survival up – enhancers of human iPSC single-cell survival; AID 602274; 0.044% of 360,000 active; hiPSC single-cell survival, ATPlite luminescence; 100% = ROCK inhibitor wells, 0% = DMSO; survival enhancement, % at 20 µM; in the data active = survival enhancement above about 18%;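 note: cells exposed to compounds for 16 hours before the ATP read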
# CR mimetic SO – caloric restriction mimetics inhibiting age-related superoxide in yeast; S. cerevisiae aged cells, superoxide DHE fluorescence; stronger effect = lower value; superoxide response (% of plate mean), % at 10 µM; 0.18% of 330,000 active;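 active = superoxide response under a set limit, about three screen SD below normal, cut at about 65% in these data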;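 note: yeast aged for seven days with compound at 30 °C before DHE staining; 100% = average MFI of all compound-treated wells on the plate with controls excluded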
# V-ATPase pHluor – regulators of yeast V-ATPase proton transport; S. cerevisiae, pHLuorin cytosolic pH fluorescence; response, % at 10 µM; 0.37% of 350,000 active; in the data active = response mostly above about 7.3%, no sharp cut-off; inactive = mostly below about 5.4%; note: actives read high
# * marks the source's active call; other numbers are inactive results; . = no result given.
SMILES,Fh CTSL1 inh,iPSC survival up,CR mimetic SO,V-ATPase pHluor
CSc1nnc(-c2ccco2)c(-c2ccco2)n1,53*,-2,90,-3
Cc1nn(-c2ccccc2)c2c1C(c1ccc(O)c(O)c1)N1C(=N2)C(Nc2ccccc2)=Nc2ccccc21 (stereo not given),38*,6,102,-2
COc1cc(-c2coc3c(C(=O)NCc4ccccc4)cccc23)ccc1O,.,-2,.,.
CC(CCc1ccccc1)NC(=O)CN1C(=O)NC2(CCCCC2)C1=O (stereo not given),2,2,97,4
Cc1ccc(CCN2CC(C(=O)NCCCN3CCCCCC3)CC2=O)cc1 (stereo not given),-3,22*,94,-1
CC1=C(CC(=O)O)c2cc(F)ccc2/C1=C\c1ccc(S(C)=O)cc1 (stereo not given),-5,-2,102,5
CCN(CC)c1ccc(C(=O)NNC(=O)CCNC(=O)c2ccccc2)cc1,.,-1,102,1
CCc1nnc(NC(=O)C2CCCN2C(=O)Nc2ccc(C)cc2)s1 (stereo not given),-3,-1,98,2
Cc1nc2ccccc2c(=O)n1/N=C/c1ccncc1,18*,0,79,-6
CCn1c(=O)c(C(=O)NCc2ccc(OC)c(OC)c2)c(O)c2ccccc21,0,-2,96,5
COCC(=O)N1CCC(Oc2ccc(C(=O)N[C@H](C(=O)OC)C(C)C)cc2)CC1,-2,0,103,3
N#CC(C#N)=NNc1ccc([N+](=O)[O-])cc1,24*,-1,124,0
CO[C@H]1C=CO[C@@]2(C)Oc3c(C)c(O)c4c(O)c(c5c(c4c3C2=O)NC2(CCN(CC(C)C)CC2)N=5)=NC(=O)C(C)=CC=C[C@H](C)[C@H](O)[C@@H](C)[C@@H](O)[C@@H](C)[C@H](OC(C)=O)[C@@H]1C,4,.,62*,.
CS(=O)(=O)NCCNC(=O)c1cc(OCC(F)(F)F)ccc1OCC(F)(F)F,3,-1,93,2
CCN(CC)c1ccc(C(=O)NNC(=O)CCl)cc1,58*,-1,97,0
Cc1nn(-c2ccccc2)c(C)c1CNC(=O)c1ccc(S(=O)(=O)NCc2ccco2)cc1,.,-1,102,20*
CC(C)=CCSc1nnc([C@@H](NC(=O)OC(C)(C)C)C(C)C)o1,36*,-2,94,-1
COc1cc2c(C#N)c(N3CCCC3)nc(N)c2c(N)n1,0,1,96,0
O=C1COc2ccc(C(=O)COc3ccc(Cl)cc3Br)cc2N1,-7,0,105,-6
Cc1ccc(NC2=C(N3CCOCC3)C(=O)c3ccccc3C2=O)cc1,17*,-1,129,-5
COc1ccc(/C=C/c2nc3ccccc3c(=O)n2-c2cccc(C(=O)O)c2)cc1,19*,0,89,-2
C[C@H]1CN([C@@H](C)CO)C(=O)CCCn2cc(nn2)CO[C@@H]1CN(C)C(=O)Cc1ccccc1,.,-1,.,-4
O=S(=O)(c1cccc(-c2nnc3n2CCCCC3)c1)N1CCCC1,-3,-1,105,1
Cc1cccc(CN(Nc2ccccc2)c2ccccc2)n1,.,-2,.,2
CC(=O)NC1=CC(=C[N+](=O)[O-])C=C1O,.,2,.,3
SMILES,Fh CTSL1 inh,iPSC survival up,CR mimetic SO,V-ATPase pHluor
Cc1cc(C)nc(SCC(=O)NNC(=O)c2cccs2)n1,2,1,114,-4
O=C(Cc1ccccc1F)Nc1cc(S(=O)(=O)N2CCOCC2)ccc1N1CCOCC1,.,0,75,5
S=C(Nc1ccc2nsnc2c1)N1CCCCCC1,108*,-1,104,-3
COc1cc(/C=C/C(=O)O)cc(S(=O)(=O)Nc2ccccc2Oc2ccccc2)c1OC,21*,0,98,-3
Cc1cc2nc(-c3ccc(SCC(=O)Nc4ccc(S(=O)(=O)N5CCCC5)cc4)nc3)[nH]c2cc1C,5,-2,108,0
COc1cccc(NC(=O)CN(C)C(=O)c2ccccc2OCc2c(C)noc2C)c1,27*,0,100,4
CCC1CCC(C(=O)NC(CCSC)C(=O)NCCN(CC(C)C)CC(C)C)CC1 (stereo not given),31*,0,95,-3
CN1CCN(S(=O)(=O)c2cccc(C(=O)NC3CCCC3)c2)CC1,0,0,95,23*
C#CCOCCOCCOCCNc1nc(N2CCN(C(=O)[C@H]([C@@H](C)CC)n3cc([C@@H](N)Cc4ccc(O)cc4)nn3)CC2)nc(N2CCN(C(=O)[C@H](Cc3cc4ccccc4[nH]3)n3cc([C@@H](N)CC(C)C)nn3)CC2)n1,51*,-2,110,2
O=C(COC(=O)CCC(=O)N1CCOCC1)Nc1ccc(Br)cc1Br,.,-1,88,-2
O=C(COC(=O)c1c(Cl)ccc(Cl)c1Cl)NCC1CCCO1 (stereo not given),.,1,93,0
COc1cc(C(=O)NCC(=O)Nc2ccc(F)c(F)c2)ccc1OCC(=O)N1CCOCC1,20*,0,106,5
CCOC(=O)C1=C(C)OC2(O)c3ccccc3C(=O)C12O (stereo not given),59*,1,104,-2
COc1ccc(CN2CCN(C(C)C)C(CCO)C2)cc1Cn1cncn1 (stereo not given),1,1,103,1
COc1ccccc1C(=O)NC(CCSC)C(=O)NCc1ccccn1 (stereo not given),0,0,101,6
O=C(COC(=O)CNC(=O)C1CCCCC1)Nc1ccc(Cl)cc1F,34*,0,104,5
CCC1CCCCN1CCCNC(=O)C1CC(=O)N(CCc2ccccc2)C1 (stereo not given),28*,0,106,-1
COc1ccc(CCNC(=O)CS(=O)(=O)c2cn(CC(=O)N(C(C)C)C(C)C)c3ccccc23)cc1OC,17*,0,94,2
CCCCCCCCn1cc(C(C)=O)c(=O)[nH]c1=O,0,-2,105,-1
O=C(O)c1ccc(NC2=C(N3CCOCC3)C(=O)c3ccccc3C2=O)cc1,33*,0,144,-6
Cc1ccc(C(=O)C(OC(=O)CNC(=O)c2ccc(Cl)cc2)c2ccccc2)cc1 (stereo not given),20*,-2,128,-1
CC1=C(C(=O)N2CCOCC2)CC(CC(=O)NCc2ccco2)C(=O)N1CCC1=CCCCC1 (stereo not given),.,-2,.,0
COc1cccc(C(=O)Nc2ccc(NC(C)=O)cn2)c1,20*,-3,88,0
O=c1cc(-c2ccccc2)nc2nc(CCc3ccccc3)[nH]n12,0,5,116,16*
COC(=O)c1ccc(NC(=O)C(=O)NCC2CCCO2)cc1 (stereo not given),17*,0,110,-3
SMILES,Fh CTSL1 inh,iPSC survival up,CR mimetic SO,V-ATPase pHluor
CN(C)C(=O)c1cc2cc([N+](=O)[O-])ccc2s1,-3,-2,84,2
COc1ccccc1N(C)S(=O)(=O)c1ccc(C(=O)Nc2cccc(Br)c2)cc1,.,0,124,1
O=c1c(Cl)c(Cl)cnn1Cc1nnc(-c2ccccc2Br)o1,.,26*,.,1
CCOc1ccc(N2CC(C(=O)Nc3ccc(S(=O)(=O)NCC4CCCO4)cc3)CC2=O)cc1 (stereo not given),2,0,99,-2
O=C(Nc1ccc(N2CCOCC2)cc1)C1CCN(C(=O)OCc2ccccc2)CC1,-1,0,102,4
COc1cc(OC)c(NC2=CC(=O)C(=O)c3ccccc32)cc1Cl,23*,-1,119,2

# Screens from PubChem BioAssay.
